Assay [1] concerns the target Nuclear receptor subfamily 1 group I member 2 (Rattus norvegicus) (UniProt Q9R1A7). As to the kind of experiment: qHTS assay for small molecule activators of the rat pregnane X receptor (rPXR) signaling pathway (AID 651751). Further: 0% is about no effect. The settings on record: rPXR reporter cells, luciferase (One-Glo), 24 h. For orientation: In qHTS, concentration-response curves come from the screen itself.

Assay [2] is described as follows: qHTS assay for small molecule activators of the human pregnane X receptor (PXR) signaling pathway (AID 720659). Further: 0% is about no effect. The settings on record: DPX-2 HepG2 CYP3A4-luciferase, 24 h; series mostly up to 92.3 µM.
The nature of assay [3]: qHTS assay to identify inhibitors of the type 1 interferon - major histocompatibility complex class I in skeletal muscle: Counter screen cell viability and HiBit confirmation (AID 1347412; active means well fitted inhibition curve with a large enough effect; further: on the % scale 0 is the no-effect control and ±100 the full control effect; nearly all actives have a fitted effect of over 60% in size). Conditions: iHSKM muscle cells + IFN-b, HiBiT or CellTiter-Glo, 24 h, at 45.9 µM (top of the series). In a few lines: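 Luminescence read-out: Nano-Glo HiBiT lytic signal from C-terminally HiBiT-tagged HLA-B in CRISPR-edited human myoblasts, plus CellTiter Glo ATP as viability counter screen. IFN-beta 4.0 ng/ml; 24 hrs treatment at 37 C, 5% CO2.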

“And” between values parts separate entries of the source, which are not always exact repeats. Identical values can stand only once. A number with no mark means an inactive call. Records with an inconclusive call do not appear. The source made the active and inactive calls. Unless noted, how the calls were made is not given here.

Sequence of Nuclear receptor subfamily 1 group I member 2 (Rattus norvegicus) (Q9R1A7 whole entry, looked up): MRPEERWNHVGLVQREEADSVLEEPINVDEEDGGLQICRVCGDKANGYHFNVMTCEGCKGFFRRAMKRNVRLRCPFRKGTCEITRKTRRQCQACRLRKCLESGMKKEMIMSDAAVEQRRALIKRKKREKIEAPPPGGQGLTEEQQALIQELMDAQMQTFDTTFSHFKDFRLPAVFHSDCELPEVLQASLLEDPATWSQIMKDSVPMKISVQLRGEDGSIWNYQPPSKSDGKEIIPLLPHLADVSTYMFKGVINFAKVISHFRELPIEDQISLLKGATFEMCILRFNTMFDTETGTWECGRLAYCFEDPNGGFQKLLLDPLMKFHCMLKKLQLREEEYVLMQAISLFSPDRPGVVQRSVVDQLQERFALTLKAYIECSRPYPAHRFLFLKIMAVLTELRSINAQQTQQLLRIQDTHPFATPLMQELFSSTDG

As to `CC(O)COc1ccccc1` (centres undefined), the max response in assay [1] is 0.833%. Also, in assay [2], the outcome was inactive. Consider `CC(=O)Oc1ccc(C2(c3ccc(OC(C)=O)cc3)C(=O)Nc3ccccc32)cc1`, for which, in assay [3] (Viability), the activity change, negative = inhibition was -23.2%. Consider `O=S(=O)(O)NC1CCCCC1`, for which the max response in assay [1] is 1.16%. In addition, the result in assay [2] was inactive. In the case of `COc1ccc(Cl)cc1C(=O)NCCc1ccc(S(=O)(=O)NC(=O)NC2CCCCC2)cc1`, the max response in assay [1] is 1.29%. As for `NCCNCCNCCNCCN`, the max response in assay [1] was -1.57% and 1.12%. In addition, the compound was classed as inactive in assay [2].

For `COc1ccccc1O`, in assay [2], the compound was classed as inactive. Turning to `CNC(=O)Oc1ccc2c(c1)[C@]1(C)CCN(C)[C@@H]1N2C`, the max response in assay [1] was 1.34%. Further, the outcome in assay [2] was inactive.

Consider `O=C1c2c(O)cccc2Cc2cccc(O)c21`, for which, in assay [1], the max response is -0.627%. The outcome in assay [2] was inactive.

With `Oc1cccc(O)c1`, the max response in assay [1] is 4.18%. In addition, the compound was classed as inactive in assay [2]. For `O=C1NS(=O)(=O)c2ccccc21` the same measures were -2.55% and “inactive”. On to `CC(CN1c2ccccc2Sc2ccccc21)N(C)C` (centres undefined), for which the max response in assay [1] was 3.22%.

`CN(C)CCC=C1c2ccccc2CCc2ccccc21`: the max response in assay [1] was 4.03% and -3.34%. For `CCCCOC(=O)c1ccc(O)cc1`, in assay [1], the max response was -8.55% and 2.81%. `CC(=O)O[C@@]12CO[C@@H]1C[C@H](O)[C@@]1(C)C(=O)[C@H](O)C3=C(C)[C@@H](OC(=O)[C@H](O)[C@@H](NC(=O)OC(C)(C)C)c4ccccc4)C[C@@](O)([C@@H](OC(=O)c4ccccc4)[C@H]21)C3(C)C`: the activity change, negative = inhibition was -20.7% in assay [3] (HiBiT) and -25.4% in assay [3] (Viability). As for `NC(=O)c1ncn([C@@H]2O[C@H](CO)[C@@H](O)[C@H]2O)n1`, the max response in assay [1] was -13.6%. Further, in assay [2], the compound was classed as inactive.

Source of the values: PubChem BioAssay (NCATS).
